The record followed here is ChEMBL document CHEMBL4513137, “CO-ADD screening of University of Manchester (UK) compounds”.

Structures are written as SMILES. Among all 23,000 compounds or so, about 30 (0.1%) showed an effect of 50% or more. For the sample, strong results were picked, then their nearest neighbours and some compounds at random. Entries with a potency or affinity are not part of this list.

What is called Inhibition is the drop in the measured response relative to a control, in per cent.

The test system of this experiment is Pseudomonas aeruginosa. As to conditions: Concentration 32 ug.mL-1; ASSAY_TEST Inhibition of Bacterial Growth; detection method Absorption (OD600); MEDIA CAMHB; plate type 384well; NBS; CORNING #3640; time 18 hr.
For `COc1ccc(Nc2ccccc2-c2ccc([N+](=O)[O-])cc2)cc1`, the Inhibition is recorded as 65.22%. `c1ccc(Nc2ccccc2-c2ncccn2)cc1`: the Inhibition was 60.14%. The same measure for `CC(=O)c1ccc(-c2ccccc2Nc2ccccc2)cc1`: 28.85%. The value for `O=[N+]([O-])c1ccc(-c2ccccc2Nc2ccccc2)cc1` was -5.45%.

In the case of `O=[N+]([O-])c1ccc(-c2ccccc2Nc2ccccc2)cc1C(F)(F)F`, the Inhibition worked out at 49.55%. `Cc1ccccc1Nc1ccccc1-c1ccc([N+](=O)[O-])cc1`: the Inhibition stood at -5.81%. Turning to `O=[N+]([O-])c1ccc(-c2c(Nc3ccccc3)cccc2-c2ccccc2)cc1`, the Inhibition was determined as 19.1%. The value for `COc1cccc(Nc2ccccc2)c1-c1c(Cl)cc(Br)cc1Cl` was 61.56%; that for `COc1cc([N+](=O)[O-])ccc1-c1c(Nc2ccccc2)cccc1OC` was 30.66%. The same measure for `O=[N+]([O-])c1ccc(-c2ccccc2Nc2ccccc2)cc1F`: 55.36%; for `Clc1cc(Br)cc(Cl)c1-c1ccccc1Nc1ccccc1`: 32.77%.
